In the library only some 4.3% were active in any assay of this set; here they are far more common.
FGF22 binding-1: shifts melting point of recombinant human FGF22. recombinant FGF22 thermal shift, SYPRO orange fluorescence; percent of sucrose octasulfate shift, DMSO zero. activity (Tm shift, normalised), % at 9.99 µM. 340,000 tested, 1.5% active. AID 651658;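 active = mean Tm shift, scaled 0 neutral to 100 positive control, at about 1.3% or above, every replicate too, limit read from the data; inconclusive = no clear call, values can overlap the other calls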
Target sequence (Q9HCT0 whole entry, looked up): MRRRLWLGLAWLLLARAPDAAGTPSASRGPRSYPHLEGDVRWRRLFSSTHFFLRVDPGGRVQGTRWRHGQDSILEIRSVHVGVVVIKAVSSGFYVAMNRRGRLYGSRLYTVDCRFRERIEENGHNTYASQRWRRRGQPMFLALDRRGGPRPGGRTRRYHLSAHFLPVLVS
esBAF inh: SWI/SNF esBAF complex inhibition; reporter increase, % at 12.5 µM; mouse ES cells, Bmi1-luciferase knock-in reporter, 24 h; 100% = twice the neutral-well signal; 350,000 tested, 2% active; in the data active = activation above about 40%; inconclusive = no clear call, values can overlap the other calls;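 also: a rise in the Bmi1 reporter signal indicates esBAF inhibition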
Wnt act: activators of Wnt/beta-catenin signaling; Wnt/beta-catenin reporter cell assay, activator, plate reader; activation, % at 9.35 µM; 300,000 tested, 1.2% active; in the data active = activation above about 30%, passing the limit was not always enough; inconclusive = no clear call, values can overlap the other calls
AF4-AF9 inh: MLL-AF4/AF9 protein interaction inhibition | P42568 | AlphaScreen, biotin-AF4 peptide binding to FLAG-AF9 | inhibition, % at 10 µM | 350,000 tested, 0.47% active;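 active = every replicate reaching a set inhibition limit, whatever the replicate mean, cut at about 25% in these data; inconclusive = mean inhibition reaches that limit but some replicates miss it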
Target sequence (P42568 whole entry, looked up): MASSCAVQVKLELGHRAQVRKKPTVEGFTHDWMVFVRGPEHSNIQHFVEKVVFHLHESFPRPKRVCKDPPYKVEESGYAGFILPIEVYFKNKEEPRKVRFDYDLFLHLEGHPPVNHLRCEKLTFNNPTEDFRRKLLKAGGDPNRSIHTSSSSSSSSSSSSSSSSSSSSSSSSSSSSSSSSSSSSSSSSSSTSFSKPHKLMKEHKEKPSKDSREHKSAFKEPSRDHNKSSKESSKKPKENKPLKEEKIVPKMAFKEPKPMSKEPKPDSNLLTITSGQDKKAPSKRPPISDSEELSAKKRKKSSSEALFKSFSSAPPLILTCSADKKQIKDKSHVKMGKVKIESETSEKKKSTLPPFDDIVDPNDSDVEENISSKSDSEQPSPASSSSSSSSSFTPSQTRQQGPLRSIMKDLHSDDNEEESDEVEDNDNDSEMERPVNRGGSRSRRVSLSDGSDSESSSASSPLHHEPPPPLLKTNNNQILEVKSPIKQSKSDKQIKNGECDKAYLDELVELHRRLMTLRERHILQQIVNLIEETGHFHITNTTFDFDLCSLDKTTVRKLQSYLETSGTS
MITF act: MITF TRPM1 promoter activation in melanoma cells; SK-MEL-5 TRPM1-promoter luciferase, 24 h; % of positive control, neutral wells = 0; activation, % at 12.5 µM; 300,000 tested, 0.75% active;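 active = mean activation of at least 80% with every replicate also reaching 80%; inconclusive = mean reaches 80% but some replicate falls short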
SMARCA2 activ: SMARCA2 function activation, primary screen. AID 652017. MG213 cells, MMTV-luciferase reporter, dexamethasone, overnight. 370,000 tested, 1% active. activation, % at 9.1 µM; in the data active = activation above about 7.8%
FGF22 binding-2: binders of human FGF22 by thermal shift. recombinant FGF22 thermal shift, SYPRO orange fluorescence. 1,000 tested, 2% active. shares compounds with FGF22 binding-1. thermal shift activity, °C (ΔTm) at 38 µM;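 active = fitted rise in melting shift crosses a set limit at or below the top valid dose tested; inconclusive = flat fit at mid-level activity, or a poor quality fit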
FGF22 TSA DP: FGF22 (human) binding by thermal shift; AID 743017; Thermal shift assay, SYPRO orange, melting temperature shift; 50 tested, under 10 active; Tm shift (activity), % at 38 µM; shares compounds with FGF22 binding-1;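 active = compounds whose fitted dose curve of melting temperature shift rises past a set threshold within the tested doses; inconclusive = flat curve at moderate activity, or poor curve fit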
SYPRO no-protein: shows thermal shift signal without protein, FGF22 counter-screen; shares compounds with FGF22 binding-1; compound-only SYPRO orange thermal shift counter-screen, no protein; AC50, µM (top dose mostly 38 µM); 1,000 tested, 2% active; AID 743019;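 active = rising signal whose fitted curve reaches the 0.54 level within the top valid dose, showing a melting point, actives reach about 13 µM in these data; inactive = the rest, including activity in the opposite direction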; also: value is where the raw curve crosses a fixed level and not half-maximal
Each line names hits and unclear results; the compound was inactive in the other large screens (follow-up assays come after a bar, where shown).

O=C1O[C@@H](c2ccc(O)cc2)Cc2cccc(O)c21	none
COC(=O)C1CCCCN1C(=O)c1cc(COc2cccc3cccnc23)on1 (stereo not drawn)	none (no result: esBAF inh)
CCOC(=O)c1c(N)sc(C(=O)Nc2ccccc2)c1C	FGF22 binding-1 2.9 (no result: esBAF inh) | FGF22 binding-2 inactive | SYPRO no-protein inactive
O=C(COc1ccccc1)NCC(=O)NC1CCCCC1	FGF22 binding-1 1.9 (no result: esBAF inh) | FGF22 binding-2 inactive | SYPRO no-protein inactive
OC[C@@H]1[C@H](c2ccc(-c3cccnc3)cc2)[C@H]2CN(Cc3ccccn3)CCCCN12	FGF22 binding-1 1.5 (no result: Wnt act, MITF act, SMARCA2 activ) | FGF22 binding-2 inactive | SYPRO no-protein inactive
C[C@H](CO)N1C[C@H](C)[C@H](CN(C)Cc2ccccn2)Oc2ncc(C#C[C@@H](C)O)cc2C1=O	none (no result: Wnt act, MITF act, SMARCA2 activ)
COc1cccc(NC(=O)Nc2cc(C)on2)c1	none
OC[C@@H]1[C@H](c2ccc(-c3cccnc3)cc2)[C@@H]2CN(Cc3ccccn3)CCCCN12	FGF22 binding-1 1.4 (no result: Wnt act, MITF act, SMARCA2 activ) | FGF22 binding-2 inactive | SYPRO no-protein inactive
Cc1nc(C)c(-c2csc(Nc3ccccn3)n2)s1	none (no result: MITF act)
C=CCN(C(=O)c1csnn1)C(C(=O)NC1CCCCC1)c1ccc(Cl)cc1 (stereo not drawn)	FGF22 binding-1 1.5 | FGF22 binding-2 inactive | SYPRO no-protein inactive
C[C@@H]1CN([C@H](C)CO)C(=O)c2cc(N(C)C)ccc2O[C@@H](C)CCCCO[C@H]1CN(C)C(=O)CCC(F)(F)F	none (no result: Wnt act, MITF act, SMARCA2 activ)
CCOC(=O)c1sc(NC(=O)Nc2ccccc2)cc1C	FGF22 binding-1 2.1, Wnt act inconclusive, MITF act 105 (no result: esBAF inh) | FGF22 binding-2 inactive | SYPRO no-protein inactive
Cc1cc(C)cc(N(CC(=O)NC2CCC(C)CC2)S(=O)(=O)c2c(C)noc2C)c1 (stereo not drawn)	FGF22 binding-1 1.4 | FGF22 binding-2 inactive | SYPRO no-protein inactive
OC(c1ccccc1)(c1ccccc1)C1CCN(CCCOc2ccc(-c3ccc(F)cc3F)cc2)CC1	none (no result: esBAF inh, AF4-AF9 inh, MITF act)
C[C@@H]1CN([C@@H](C)CO)S(=O)(=O)c2ccc(-c3ccccc3)cc2O[C@H]1CN(C)Cc1ccccn1	none (no result: Wnt act, MITF act, SMARCA2 activ)
O=C(C[C@H]1CC[C@H]2[C@@H](COC[C@@H](O)CN2Cc2cccc(C(F)(F)F)c2)O1)NCc1ccc(F)cc1	none (no result: Wnt act, MITF act, SMARCA2 activ)
O=c1c(Cl)c(O)c2cccc3c4ccccc4n1c23	FGF22 binding-1 2.3 (no result: esBAF inh) | FGF22 binding-2 inactive | SYPRO no-protein inactive
Cc1nn(CC(=O)Nc2ccccn2)c(=O)c2ccccc12	none (no result: FGF22 binding-1, AF4-AF9 inh)
O=C(Nc1ccc(F)c(Cl)c1)C1CCCN(C2=NS(=O)(=O)c3ccccc32)C1 (stereo not drawn)	FGF22 binding-1 31 | FGF22 binding-2 inactive | SYPRO no-protein inactive
CN(C)CC(=O)N1[C@@H](C#N)[C@H](c2ccc(C#CC3CCCCC3)cc2)[C@@H]1CO	none (no result: Wnt act, MITF act, SMARCA2 activ)
CNC[C@H]1Oc2ccc(NC(=O)Cc3cn(C)c4ccccc34)cc2C(=O)N([C@H](C)CO)C[C@H]1C	FGF22 binding-1 3.7 (no result: Wnt act, MITF act, SMARCA2 activ) | SYPRO no-protein inactive
CC12C=CC3(O1)C(C(=O)N(c1ccccc1)C3C(=O)NC1CCCC1)C2C(N)=O (stereo not drawn)	none (no result: FGF22 binding-1, AF4-AF9 inh)
CCC(=O)N1[C@H](CNC(=O)CN2CCOCC2)[C@H](c2ccccc2)[C@@H]1CO	none (no result: FGF22 binding-1, Wnt act, AF4-AF9 inh, MITF act, SMARCA2 activ)
C=CCc1cccc(/C=N/NC(=O)c2ccccc2Br)c1O	none (no result: esBAF inh)
CCOc1cc(C=NNC(=O)c2cccc(S(=O)(=O)N3CCCC3)c2)ccc1O	FGF22 binding-1 2.4 | FGF22 binding-2 inactive | SYPRO no-protein inactive
COc1ccc(CN(C)C[C@H]2Oc3ccc(NC(=O)Cc4ccccc4)cc3C(=O)N([C@H](C)CO)C[C@@H]2C)cc1	FGF22 binding-1 1.5 (no result: Wnt act, MITF act, SMARCA2 activ) | FGF22 binding-2 inactive | SYPRO no-protein inactive
CC(=O)Nc1cccc(NC(=O)c2ccc3[nH]c(C)c(C)c3c2)c1	FGF22 binding-1 1.9, esBAF inh 49 | FGF22 binding-2 inactive | FGF22 TSA DP inactive | SYPRO no-protein inactive
COc1ccc(CN(C)C[C@@H]2Oc3ccc(NC(=O)NC(C)C)cc3C(=O)N([C@H](C)CO)C[C@@H]2C)cc1	FGF22 binding-1 73 (no result: Wnt act, MITF act, SMARCA2 activ) | FGF22 binding-2 inactive | SYPRO no-protein inactive
CCC(C)NS(=O)(=O)c1ccc(S(=O)(=O)N2CC=C(c3ccc(F)cc3)CC2)cc1 (stereo not drawn)	FGF22 binding-1 14 (no result: esBAF inh) | FGF22 binding-2 inactive | SYPRO no-protein inactive
COc1ccc(NC(=O)CCCN2C(=O)CN(C)C2=O)c(OC)c1	FGF22 binding-1 15, AF4-AF9 inh 33 | SYPRO no-protein inactive
C[C@H](CO)N1C[C@H](C)[C@H](CN(C)C(=O)C2CCCCC2)Oc2cc(C#CC(C)(C)O)ccc2S1(=O)=O	none (no result: Wnt act, MITF act, SMARCA2 activ)
Cc1cc(C)c(C)c(S(=O)(=O)Nc2ccccc2C(=O)O)c1C	FGF22 binding-1 1.4 | FGF22 binding-2 inactive | SYPRO no-protein inactive
COc1ccc2c3c(n(C)c2c1)[C@H](CO)N(C(=O)c1ccc(F)cc1)CC31CN(C)C1	none (no result: esBAF inh, Wnt act, MITF act, SMARCA2 activ)
O=S(=O)(N[C@H]1CC[C@H](CCNS(=O)(=O)c2ccccc2Cl)O[C@@H]1CO)c1ccccc1	none (no result: Wnt act, MITF act, SMARCA2 activ)
O=C(Nc1ccc(F)c(F)c1)c1ccc(-n2cncn2)c([N+](=O)[O-])c1	none
C[C@H](CO)N1C[C@H](C)[C@@H](CN(C)CC2CC2)Oc2c(NS(=O)(=O)c3ccc(Cl)cc3)cccc2C1=O	none (no result: FGF22 binding-1, Wnt act, MITF act, SMARCA2 activ)
CCCC(=O)Nc1ccc2c(c1)OC[C@H](C)N(Cc1nccs1)C[C@H](C)[C@H](OC)CN(C)C2=O	none (no result: Wnt act, MITF act, SMARCA2 activ)
Cc1ccc(NC(=O)CNCc2ccccc2)c(Br)c1	none (no result: esBAF inh)
O=C(O)c1ccccc1NS(=O)(=O)c1ccc2ccccc2c1	FGF22 binding-1 1.6 | FGF22 binding-2 inactive | SYPRO no-protein inactive
CCOc1cc(/C=N/NC(=O)c2cccc(S(=O)(=O)N3CCCC3)c2)ccc1OCC(=O)N(C)C	none
